# Assay outcomes (PubChem BioAssay)
# Sampled rows, rich in hits. Any-hit rate of the full collection: about 2.8%.
# Giardia kill – Giardia lamblia killing; Giardia lamblia trophozoite viability; activity change, % at 7.66 µM, hits read low; actives 0.15% (n = 340,000); AID 540267; in the data active means activity change below about -80%; inconclusive means between about -30% and that limit;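 further: parasites exposed to compound for two days anaerobically before the ATP read; on the % scale 0 is the no-effect control and ±100 the full control effect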
#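 Killing of trophozoites was scored by loss of ATP luminescence after a 48 hrs anaerobic exposure to compounds at 37 deg C, using 100 cells per well.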
# D3 ag – activates the human D3 dopamine receptor | P35462 | max activation, % | D3R DiscoveRx beta-arrestin cells, luminescence, 90 min | AID 652048 | actives 0.58% (n = 410,000); in the data active means max activation above about 30%; further: 0% is about no effect
#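 Agonist mode: compounds and dopamine controls were applied to plated cells for 90 min at 37 degrees C after an overnight attachment at 1500 cells/well. Luminescent read-out followed 30 - 60 minutes at room temperature with DiscoveRx detection reagent.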
# B2AR arrestin – recruits beta-arrestin to the human beta2-adrenergic receptor; beta-arrestin recruitment to beta2AR, cell-based reporter; Potency, µM (titrated, usually from 46.1 µM), inactives show top-dose activation, actives largely listed as activators; actives 0.02% (n = 330,000); P07550; active means well fitted activation curve with a large enough effect; inconclusive means small, poorly fitted or top-dose-only effect;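 further: potency means the concentration at half of the fitted maximal effect; 0% = DMSO controls and full agonism = EC100 isoproterenol or metaproterenol; nearly all actives have a fitted effect of over 65% in size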
# Target sequence (P07550 whole entry, looked up): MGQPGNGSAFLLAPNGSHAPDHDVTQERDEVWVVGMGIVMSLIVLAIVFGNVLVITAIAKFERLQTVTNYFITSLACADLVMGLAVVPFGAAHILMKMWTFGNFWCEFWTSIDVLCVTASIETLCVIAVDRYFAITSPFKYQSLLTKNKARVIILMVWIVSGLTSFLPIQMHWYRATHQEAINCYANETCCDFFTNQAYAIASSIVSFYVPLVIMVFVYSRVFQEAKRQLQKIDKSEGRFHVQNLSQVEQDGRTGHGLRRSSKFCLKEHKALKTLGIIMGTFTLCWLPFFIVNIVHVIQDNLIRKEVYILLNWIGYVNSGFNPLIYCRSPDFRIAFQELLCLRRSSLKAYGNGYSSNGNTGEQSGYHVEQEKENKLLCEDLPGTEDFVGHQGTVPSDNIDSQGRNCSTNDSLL
# D3 antag – D3 dopamine receptor (human) antagonism | max response, negative = inhibition, % | AID 652054 | actives 2.5% (n = 360,000) | P35462 | D3R cells, DiscoveRx beta-arrestin luminescence, antagonist mode; hits give low values; in the data active means max response below about -50%; inconclusive means no clear call, values can overlap the other calls; further: on the % scale 0 is the no-effect control and ±100 the full control effect
#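 Cells expressing the human receptor were seeded at 1500 cells/well, incubated overnight at 37 degrees C in 5% CO2, then exposed to library compounds with dopamine controls for 90 minutes at 37 degrees C before luminescent detection.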
# The depositor's hits bear a star; u = inconclusive; x = no result given; ! = a repeat was not active.
SMILES,Giardia kill,D3 ag,B2AR arrestin,D3 antag
N=C1N=C(N)c2cc3ccccc3cc21,x,4.4,x,x
CC(C)=CC(=O)Oc1ccc(C(=O)N(C)c2ccccc2I)cc1,36.2,x,x,x
Cc1cccc(-c2nnc(NC(=O)c3ccc(Cl)cc3)o2)c1,u,-17.8,-0.4%,-96.9*
COc1ccccc1C(=O)Nc1c(C(=O)N(C)c2ccccc2)sc2nc(C)cc(C)c12,x,4.8,x,x
CCN(CC)C(=O)c1cccnc1,x,1.7,x,x
Cc1ccccc1CS(=O)(=O)c1nnc([C@H](Cc2ccccc2)NC(=O)OC(C)(C)C)o1,-3.4,-31.0,-0.2%,-53.2*
Cc1ccc(NC(=O)CN2C(=O)C(C)(C)c3cc(S(=O)(=O)N4CCCCC4)ccc32)c(Br)c1,x,5.9,x,x
COc1ccc([N+](=O)[O-])cc1NC(=O)C(C)N(C)Cc1ccc(Br)cc1 (stereo unspecified),-2.6,-24.0,-0.3%,-64.3*
N#Cc1nc(N(c2ccccc2)c2ccccc2)nc(-n2cccc2)n1,-21.1,x,x,x
CCOc1ccc(NC(=O)Cn2c(=O)n(CCCCCC(=O)NCc3ccccc3)c(=O)c3sccc32)cc1,x,-2.8,x,x
CN1CCN(C(c2ccccc2)c2ccccc2)CC1,-17.0,0.0,-0.1%,-80.3*
CC(NCC(O)COc1ccccc1)C1COc2ccccc2O1 (stereo unspecified),-10.0,-3.6,0.5%,-85.4*
Cc1cc(NC(=O)CN2CCN(c3ccccn3)CC2)ccc1Br,3.6,47.5*,0.4%,-9.9
COc1ccc(OCC(O)CNC2CCCC2)cc1 (stereo unspecified),-6.2,-15.9,-1.0%,-11.0
COc1ccc(S(=O)(=O)N(C(C)=O)c2ccc3oc(=O)sc3c2)cc1,-15.7,2.5,-0.7%,-58.6*
COc1ccccc1CNC(=O)CSc1ncc2c(n1)-c1cc(Cl)ccc1N(Cc1ccccc1)S2(=O)=O,x,2.2,x,x
CSc1nnc(NC(=O)c2nc(S(=O)(=O)Cc3cccc(C)c3)ncc2Cl)s1,-1.4,-2.2,-0.4%,-53.5*
Cc1cccc(Cn2cnc3c(cnn3-c3ccc(Cl)cc3)c2=O)c1,x,2.7,x,x
CCN1CCN(CC(=O)Nc2ccc(Cl)c(S(=O)(=O)N(C)C)c2)CC1,-1.6,-16.9,-0.1%,3.9
COc1cccc(CNC(=O)CCC2CCCN(C/C=C/c3ccccc3OC)C2)c1 (stereo unspecified),12.5,-12.8,0.0%,-54.6*
CCOC(=O)CSc1nc2ccccc2c(=O)n1CCc1ccc(OC)c(OC)c1,x,3.3,x,x
CN(CCN1CCc2ccccc2C1)Cc1nc(-c2ccc3c(c2)OCO3)no1,9.5,-20.0,-1.0%,-70.3*
O=[N+]([O-])c1cccc2nc3ccccc3c(NCCCn3ccnc3[N+](=O)[O-])c12,-95.2*,-14.9,x,u
CCN(CC)c1ccc(/C=C2/C(=O)c3ccc(C(=O)O)cc3C2=O)cc1,-27.2,-11.5,0.7%,-56.2*
CCOc1ccccc1NC(=O)c1nc(S(=O)(=O)Cc2cccc(C)c2)ncc1Cl,27.3,-23.5,0.0%,-95.7*
SMILES,Giardia kill,D3 ag,B2AR arrestin,D3 antag
NC(=O)C1CCN(C2=C(Cl)C(=O)c3ccccc3C2=O)CC1,-16.9,-10.7,-0.2%,-74.5*
Oc1cccc2ccc(/C=C/c3c(F)cccc3Cl)nc12,-2.2,-1.4,0.5%,u
COCc1ccc(-c2c(-c3ccc(OC)cc3)oc(=O)c3cc(OC)c(OC)cc23)cc1,5.7,34.0*,0.0%,97.7
COc1nn(CC(=O)N2N=C(C(F)F)CC2(O)C(F)F)cc1[N+](=O)[O-] (stereo unspecified),15.3,-1.5,7.0%,-20.1
CCOC(=O)/C(=C/C1=CC(=C/N(C)C)/C(=O)O1)C(C)=O,0.8,30.5*,-1.1%,-7.1
COc1ccc(N(C)C(=O)c2cc3c(Cl)nc4ccccc4c3s2)cc1,-3.6,66.1*,-0.1%,15.4
CS(=O)(=O)N1CCc2cc(C(=O)Nc3ccc(S(N)(=O)=O)cc3)ccc21,x,-10.3,x,x
CN(C)CCCN1c2ccc([N+](=O)[O-])cc2CCc2cc([N+](=O)[O-])ccc21,13.4,x,x,x
CC(C)(C)NC[C@H](O)COc1nsnc1N1CCOCC1,u,-42.4,x,-53.9*!
OCCN1c2ccccc2CCc2ccccc21,-17.7,0.8,x,-13.1
O=C(CCSCCc1ccccn1)Nc1ccccn1,0.5,-1.8,0.0%,7.5
NCCC(=O)[N-][C@@H](Cc1cnc[nH]1)C(=O)O.[Zn],x,10.5,x,x
O=S(=O)(c1ccc(Cl)cc1)N1CCC(N2CCOCC2)CC1,6.1,1.6,0.4%,u
CCc1ccc(CN2CCN(C(=O)c3ccco3)CC2)cc1,-13.1,68.6*,0.1%,-15.7
CCOc1ccc(NC(=O)CN(C)Cc2ccc3c(c2)OCO3)cc1S(=O)(=O)N1CCCC1,-26.6,-15.0,0.2%,-68.2*
Cc1ccc(-n2c(=O)[nH]c3cc(C(=O)NC4CCN(Cc5ccccc5)CC4)ccc3c2=O)cc1,-7.9,-6.6,-0.1%,-92.9*
Cc1cc(C)c(C#N)c(SCC(=O)Nc2ccc(S(=O)(=O)Nc3onc(C)c3C)cc2)n1,-23.0,4.0,0.0%,-54.2*
CCCN1C(=O)c2ccccc2NC1c1ccc(OC)c(COc2ccc([N+](=O)[O-])c(C)c2)c1 (stereo unspecified),1.6,x,x,x
CC(C)c1cccc(-c2csc(C(C)(O)c3ccccc3)n2)c1 (stereo unspecified),x,-15.0,x,-56.8*
COc1cccc(C(=O)NC2CC3CCCC(C2)N3CC(=O)Nc2ccccc2)c1 (stereo unspecified),8.0,-3.2,-0.5%,-59.1*
Cc1cc(OCCN2CCCC2)ccc1[N+](=O)[O-],13.1,-22.5,0.0%,-63.0*
O=C1CC(C(F)(F)F)=NN1,-0.7,32.9*,-0.5%,12.2
CCC(CC)C(=O)Nc1ccc(S(=O)(=O)N2CCC(c3nc4ccccc4s3)CC2)cc1,x,-6.8,x,x
Cc1ccccc1C1C(C#N)=C2N=C(N)c3c(sc4c3CCCCC4)N2C2=C1C(=O)CCC2 (stereo unspecified),1.9,-6.8,0.5%,-75.8*
Cc1cc(NC2CCCCC2)nc2ccccc12,4.6,3.6,0.5%,-66.6*
O=S(=O)(Nc1cccc(-c2ccc(N3CCCC3)nn2)c1)c1ccccc1C(F)(F)F,x,7.2,x,x
O=C1c2cccnc2-c2ncccc21,-0.3,1.2,0.3%,1.2
Cc1ccc(NC(=O)CN(C)C(=O)CSc2nc(C)cs2)cc1,5.1,-17.8,-0.3%,-62.4*
COc1ccccc1C(=O)NNC(=S)NC(=O)c1cccs1,x,x,0.1%,x
COc1ccc(CNc2ncnc3c2c(-c2ccccc2)cn3-c2ccc(C)c(Cl)c2)cc1,x,8.1,x,x
